High-throughput results from PubChem.
Cruzain Triton: qHTS Assay for Promiscuous and Specific Inhibitors of Cruzain (with detergent); purified cruzain, Z-FR-AMC fluorescence, 0.01% Triton; 0.43% of 200,000 active; Cruzipain (Trypanosoma cruzi), P25779; Potency, µM, actives largely listed as inhibitors; also: nearly all actives have a fitted effect of over 40% in size
Target sequence (P25779 123-467 limits assumed): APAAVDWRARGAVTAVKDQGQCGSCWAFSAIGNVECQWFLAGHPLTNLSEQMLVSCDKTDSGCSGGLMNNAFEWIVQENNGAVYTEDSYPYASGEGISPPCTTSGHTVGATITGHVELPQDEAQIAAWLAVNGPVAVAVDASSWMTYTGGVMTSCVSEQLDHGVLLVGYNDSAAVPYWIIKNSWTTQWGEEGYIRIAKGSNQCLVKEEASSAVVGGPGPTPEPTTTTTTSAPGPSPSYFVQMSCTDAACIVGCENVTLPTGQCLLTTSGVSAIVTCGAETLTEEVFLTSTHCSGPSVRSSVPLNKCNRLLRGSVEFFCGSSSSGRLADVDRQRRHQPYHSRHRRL
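Sodium acetate buffer (100 mM, pH 5.5) containing 5 mM DTT and 0.01% Triton X-100 hosted 1.5 nM cruzain and test compound for 15 min at room temperature. Cleavage of 2 uM Z-FR-AMC was then tracked by fluorescence.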
Cruzain noTriton: qHTS Assay for Promiscuous and Specific Inhibitors of Cruzain (without detergent); AID 1476, 2009; Potency, µM, usual class: inhibitors; purified cruzain, Z-FR-AMC fluorescence, no detergent; 2.3% of 200,000 active; Cruzipain (Trypanosoma cruzi), P25779; also: nearly all actives have a fitted effect of over 40% in size
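Purified cruzain at 1.5 nM, pre-incubated 15 min with compound at room temperature in 100 mM sodium acetate pH 5.5, 5 mM DTT, 0.00005% Triton X-100. Reaction started with 2 uM Z-FR-AMC; AMC fluorescence increase over 60 s gives rate.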
Hits are given with their value; . = inactive; ? = inconclusive. Sampled rows, rich in hits. Any-hit rate of the full collection: about 2.6%. Calls follow the shape of the dose curve; as a rule, active = well fitted curve in the direction sought with a large enough effect; inconclusive = small, poorly fitted or top-dose-only effect, or another doubt; inactive = no such curve, though single readings can be large; an effect the other way counts as inactive or inconclusive.

SMILES	Cruzain Triton	Cruzain noTriton
O=C(Nc1ccc(Cl)c(Cl)c1)Nc1nc(-c2ccccc2)cs1	.	10µM
O=S(=O)(c1ccc(Cl)cc1)c1nnn2c1nc(NCc1ccc3c(c1)OCO3)c1sccc12	.	.
Cc1onc(-c2ccccc2)c1C(=O)NC(=S)Nc1sc2c(c1C#N)CCCC2	.	12.6µM
COc1cccc(CCNc2ncnc3c2nnn3C)c1	.	.
Cc1ccc(S(=O)(=O)Nc2ccc3c(c2)CCC3)cc1	.	.
O=C(CSc1nnc(COc2ccc3c(c2)CCCC3)o1)Nc1ccc(F)cc1	.	25µM
COc1ccccc1CNC(=O)C1CCN(S(=O)(=O)c2ccc3c(c2)CCCN3C(C)=O)CC1	.	.
COc1ccccc1OCC(=O)NCCc1nc2ccccc2[nH]1	16µM	13µM
CCS(=O)(=O)c1ncc(N(Cc2ccco2)Cc2ccccc2F)c(C(=O)Nc2cccc(Cl)c2)n1	.	20µM
CCn1cc(C(=O)NCc2ccccc2Cl)c(=O)c2cc(S(=O)(=O)N3CCc4ccccc4C3)ccc21	.	12.6µM
CCN(CC)C(=O)c1sc(NC(=O)C(C)Sc2nc(-c3ccccc3)cc(C(F)(F)F)n2)c(C(=O)OC)c1C (stereo unspecified)	.	?
CC(=O)c1c(N2CCCC2)[nH]c(-c2ccccc2)nc1=S	.	.
O=C(COc1ccccc1F)Nc1nnc(S(=O)(=O)N2CCCCCC2)s1	.	.
CCOc1ccc(N=c2oc3cc(O)ccc3cc2C(=O)NCC2CCCO2)cc1 (stereo unspecified)	.	6.3µM
CC(=O)NCCc1nc2ccccc2n1Cc1ccc(C)cc1	.	.
COc1ccc(NC(=O)CSc2nc3nc(C)c(Cc4ccc(C)cc4)c(C)n3n2)cc1OC	.	.
Cc1cc(C(=O)COc2ccc(C#N)cc2)c(C)n1-c1ccc2c(c1)OCO2	.	25µM
Cc1ccccc1NC(=O)c1sc2nc3c(cc2c1N)CCCC3	.	.
Cc1ccc(CCNC(=O)c2cc3ccccn3n2)cc1	.	.
CC(C)C(NS(=O)(=O)c1c(Cl)cccc1Cl)C(=O)OCC(=O)c1c[nH]c2ccccc12 (stereo unspecified)	.	32µM
Cc1ccc(C(=O)Nc2ccc(-c3cn4cccnc4n3)cc2)cc1C	.	.
CCN1C(=O)/C(=C/C=C2/Sc3ccc4ccccc4c3N2CCO)SC1=S	.	.
Cc1c(/C=C(\C#N)c2nn(-c3ccccc3)c(N)c2C#N)c2ccccc2n1Cc1ccc(F)cc1	.	3.98µM
O=C1CS(=O)(=O)C2(C(=O)N(Cc3ccc(F)cc3)c3ccccc32)N1c1cccc(C(F)(F)F)c1 (stereo unspecified)	.	?
COc1ccc(Nc2oc(/C=C/c3ccccc3OC)nc2C#N)cc1	.	?
SMILES	Cruzain Triton	Cruzain noTriton
COc1cc2c(cc1NC(=O)CSc1ccc(C)cc1)oc1ccccc12	.	.
CC(=O)c1c(C)[nH]c(C(=O)Nc2nc(-c3ccc(Cl)cc3)cs2)c1C	.	.
CCCc1nc(NC(C)=O)c(C#N)c(-c2ccco2)c1CC	.	.
c1ccc2c(c1)nc(N1CCOCC1)c1nnnn12	.	.
COc1cc2c(cc1NC(=O)CSc1ccccc1)oc1ccccc12	.	.
COc1ccc(NC(=O)C(C)n2nnc3sc(-c4ccccc4)cc3c2=O)cc1Cl (stereo unspecified)	.	25µM
COc1cccc(NC(=O)C(=O)N/N=C/c2cc(C)n(-c3ccc(Cl)c(Cl)c3)c2C)c1	.	16µM
Cc1nc(NC(=O)/C=C/c2ccccc2)sc1C(=O)Nc1ccccc1Cl	.	10µM
CC1CCc2c(sc(NC(=O)C3c4ccccc4Oc4ccccc43)c2C(N)=O)C1 (stereo unspecified)	.	25.1µM
COc1ccc2c(c1)c(=O)c(C(=O)c1ccc(F)cc1)cn2CC(=O)Nc1ccc2c(c1)OCO2	.	.
Cc1ccc(-c2nc(C)c(CCNC(=O)c3ccccc3Br)s2)cc1	.	.
COc1cc([C@@H]2c3cc4c(cc3[C@@H](O[C@@H]3O[C@H]5CO[C@@H](C)O[C@@H]5[C@@H](O)[C@H]3O)[C@@H]3COC(=O)[C@@H]23)OCO4)cc(OC)c1O	.	.
COc1nnc(-c2ccc(N3CCCCC3)c(NC(=O)c3ccccc3Cl)c2)c2ccccc12	.	.
CCOC(=O)c1c(NC(=O)C(=O)N/N=C/c2ccccc2OC)sc2c1CCCCC2	.	10µM
Cc1cccc(C)c1-n1ncc(C(=O)N2CCN(c3ccccn3)CC2)c1C1CCN(C(=O)OC(C)(C)C)CC1	.	?
CCOC(=O)Cn1c(=O)n(C2CCCCC2)c2nc(-c3ccc(Cl)cc3)nc(C(N)=O)c21	.	.
Cn1cnc(S(=O)(=O)N2CCC(C(=O)Nc3ccc(OC(F)(F)F)cc3)CC2)c1	.	.
COc1ccc(-c2nc(C)c(CCNC(=O)c3ccc(F)c(F)c3)s2)cc1	.	.
COc1ccc(OC)c(S(=O)(=O)Nc2cccc(-c3ccc(N4CCCCC4)nn3)c2)c1	.	.
Cc1cc2c(cc1S(=O)(=O)Nc1cccc(C#N)c1)OCC(=O)N2	.	.
